Test results from PubChem BioAssay AID1159580 (chemical genetic matrix, 2015).
In all, about 5,500 compounds went through this assay and about 2,000 (36%) were called active. Inconclusive results (about 18%) are left out. No stated cut-off is given here; in the data, active means normalized growth mostly below about 0.91 (no sharp cut-off); inconclusive means no clear call, values can overlap the other calls; inactive means mostly above about 0.92. Some of the results follow.

Assay: chemical genetic growth profiling, strain panel (AID 1159580);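 further: tested at 20 µM; growth read once vehicle control cultures reached saturation at 30 °C; 1 = growth at the plate median or of vehicle wells; lower values mean less growth of the strain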
Settings: S. cerevisiae deletion strains, growth OD

Measured: normalized growth

CCCCCCC/C=C\CCCCCCCCC(=O)O
inactive: locus YAL040C, strain CLN3, hits give low values 1.01 | locus YCL061C, strain MRC1 (second series), hits give low values 1.01 | locus YDR363W, strain ESC2, hits give low values 1.02 | locus YER002W, strain NOP16, hits give low values 1.03 | locus YGR229C, strain SMI1, hits give low values 1.01 | locus YMR307W, strain GAS1, hits give low values 1.01 | locus YNL153C, strain GIM3, hits give low values 0.946 | locus YNL175C, strain NOP13, hits give low values 0.996 | locus YNL197C, strain WHI3, hits give low values 1.01 | locus YNL224C, strain SQS1, hits give low values 1.01 | locus YOR083W, strain WHI5 (second series), hits give low values 1.01
